NIH3T3 tox: NIH 3T3 cell cytotoxicity; NIH 3T3 viability, CellTiter-Glo ATP luminescence, 48-72 h; Potency, µM (top dose mostly 96.7 µM), for the others: at the highest dose activity change, negative = cytotoxicity, hits mostly inhibitors; 94,000 tested, 4.3% active; AID 1345082; note: nearly all actives have a fitted effect of over 55% in size
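NIH 3T3 cells at 400 cells/well received 23 nL of compound by pintool and were incubated 48 or 72 h at 37 °C. Viability was read as ATP-coupled CellTiter-Glo luminescence.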
HEK cytotox: HEK 293 cell cytotoxicity. HEK 293 viability, ATP luminescence (CellTiter-Glo), 48-72 h. Potency, µM (highest dose often 115 µM), without a hit: top-dose activity change, negative = cytotoxicity, actives largely listed as inhibitors. 94,000 tested, 6.6% active; note: nearly all actives have a fitted effect of over 60% in size
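250 HEK 293 cells/well; compound by pintool; incubated 48 or 72 hr at 37 degree Celsius; CellTiter-Glo added, 10 min RT, luminescence imaged.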
SNCA expr inh: SNCA gene expression inhibition; HEK-293 SNCA-luciferase knock-in, luminescence, 24 h; Potency, µM (titrated, usually from 57.2 µM), for inactives: top-dose activity change, negative = inhibition, most hits filed as inhibitors; 140,000 tested, 0.17% active;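 note: plate controls were DMSO cells for no effect and cell-free wells for full effect; nearly all actives have a fitted effect of over 45% in size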
Luciferase inh: inhibitors of firefly (Photinus pyralis) luciferase. purified P. pyralis luciferase, luminescence, biochemical. Potency, µM (doses to about 115 µM), most hits filed as inhibitors. 76,000 tested, 2.5% active; note: nearly all actives have a fitted effect of over 65% in size
Target sequence (P08659 whole entry, looked up): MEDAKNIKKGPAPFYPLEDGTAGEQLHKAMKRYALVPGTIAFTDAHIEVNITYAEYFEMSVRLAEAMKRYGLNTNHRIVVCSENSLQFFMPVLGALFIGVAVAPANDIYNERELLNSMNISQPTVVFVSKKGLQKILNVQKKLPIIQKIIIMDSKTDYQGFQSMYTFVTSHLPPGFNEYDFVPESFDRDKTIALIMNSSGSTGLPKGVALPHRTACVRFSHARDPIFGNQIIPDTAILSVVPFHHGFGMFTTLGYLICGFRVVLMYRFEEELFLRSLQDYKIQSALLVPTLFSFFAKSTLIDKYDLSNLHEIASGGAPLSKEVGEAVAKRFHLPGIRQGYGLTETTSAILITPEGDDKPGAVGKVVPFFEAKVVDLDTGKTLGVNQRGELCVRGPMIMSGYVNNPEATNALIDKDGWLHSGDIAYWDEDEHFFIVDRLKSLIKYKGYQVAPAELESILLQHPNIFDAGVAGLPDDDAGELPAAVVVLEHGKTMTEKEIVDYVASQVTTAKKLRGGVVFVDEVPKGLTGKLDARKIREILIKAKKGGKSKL
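Biochemical qHTS: compound (6-point titration) added to 10uM D-luciferin plus 10uM ATP in Tris acetate pH 7.5 buffer with Mg, Tween-20 and BSA, then purified enzyme at 10nM; light output imaged.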
hNpr1 antagonist: antagonists of human natriuretic peptide receptor Npr1; Potency, µM (doses to about 46.3 µM), for the others: top-dose activity change, negative = inhibition, actives largely listed as inhibitors; 76,000 tested, 1.6% active; P16066; AID 1347048; HEK293 hNpr1 GloSensor cGMP, ANP-stimulated luminescence; calls by dose curve; note: nearly all actives have a fitted effect of over 60% in size
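HEK293 cells stably expressing human Npr1 and cGMP GloSensor pGS-40F, loaded 2 h with 2% GloSensor reagent, given compound 30 min at room temperature. Luminescence read before and 20 min after 0.1 nM hNppA.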
HEK293 viab: counter-screen for SNCA expression inhibitors: cell viability; HEK-293-SNCA-luc viability, GF-AFC fluorescence, 24 h; Potency, µM (doses to about 57.1 µM), for inactives: at the highest dose activity change, negative = cytotoxicity, usual class: cytotoxic; 150,000 tested, 0.12% active; AID 1671193;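 note: 0% = DMSO-treated cells and -100% = medium-only wells without cells; nearly all actives have a fitted effect of over 30% in size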
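HEK-293-SNCA-luc cells (1500/well) plated 24 h, then exposed 24 h to a dilution series; GF-AFC added 30 min at 37C, fluorescence 405/540 nm; normalised to medium-only and DMSO wells, Hill fit.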
Numbers without * were called inactive; i = inactive; ? = inconclusive; / = not tested or not shown; ! = not active in a repeat; [ ] = dose if it differs, or a comment. Sampled rows, rich in hits. Any-hit rate of the full collection: about 7.2%. Unless noted, calls come from the whole dose curve; as a rule, active = well fitted curve in the direction sought with a large enough effect; inconclusive = small, poorly fitted or top-dose-only effect, or another doubt; inactive = no such curve, though single readings can be large; an effect the other way counts as inactive or inconclusive. Unless noted, % is set by controls: 0 for no effect and ±100 for the full control effect; potency is the fitted concentration of half-maximal effect.

SMILES	NIH3T3 tox	HEK cytotox	SNCA expr inh	Luciferase inh	hNpr1 antagonist	HEK293 viab
CN1CCC(C(=O)N2Cc3ccccc3CC3(CCCN(Cc4ccccc4)C3)C2)CC1 (stereo unspecified)	?	?	12.6%	/	/	-20.7%
O=C(N[C@@H]1CCC[C@@H]1C(=O)N1CCN(c2ncccn2)CC1)c1ccncc1	-2.2%	-2.7%	-2.5%	i	-7.2%	5.2%
CCCN(C)c1nccnc1OC1CCN(C(=O)c2ccn[nH]2)C1 (stereo unspecified)	-28.0%	?	281.1%	22.4µM*	-2.8%	0.5%
Cc1ccc([S+](=O)([O-])N2CCN(c3nccc(Nc4ccccc4F)n3)CC2)cc1	?	31.6µM*	-1.9%	/	/	7.5%[12.5 µM]
CC(C)C(=O)N1CCN(c2nc3c(s2)CC(C(=O)NCCc2cccs2)CC3)CC1 (stereo unspecified)	-23.2%	79.4µM*	86.8%	i	-9.1%	-4.3%
O=C(Nc1cc(F)ccc1Cl)c1cc2n(n1)CC(c1ccc(Br)cc1)OC2 (stereo unspecified)	-12.3%	?	?	?	-23.7%	1.2%
COc1ccccc1-c1cccc(C(=O)N2CCN(C(=O)c3ccccc3F)CC2)c1	-24.0%	89.1µM*	18.6%	/	/	3.1%[12.5 µM]
COc1cccc(CN2CCc3c(cc(C(=O)Nc4ccc(C)cc4C)n3C)C2)c1	?	?	81.4%	15.8µM*	-2.4%	1.6%
O=C(c1ccc2c(c1)OCO2)N1CCc2nc(C3CC3)nc(-c3ccc(Cl)cc3)c2CC1	?	28.2µM*	-16.7%	i	-12.2%	-16.9%
O=[S+]1([O-])NC2(CCN(Cc3ccncc3)CC2)CNc2ccccc21	-23.0%	-3.1%	26.8%	i	4.6%	1.6%
COc1ccc(NC(=O)c2ccc3c(c2)CCN3S(=O)(=O)c2ccccc2)cc1	/	/	-4.9%	/	/	-8.6%
O=C(NCc1ccccc1F)C1CCCN(Cc2cccc(-c3cccs3)c2)C1 (stereo unspecified)	39.8µM*	44.7µM*	/	/	/	/
CC(C)Oc1ccccc1CN1C[C@@H](CO)[C@H](c2ccncc2)C1	?	39.8µM*	?	i	-17.2%	1.8%
Cc1ccc(Nc2ccnc(N3CCCC(C(=O)NCC(F)(F)F)C3)n2)cc1 (stereo unspecified)	35.5µM*	?	1.0%	/	/	5.0%[12.5 µM]
O=C1Nc2ccc(-c3ccccc3F)cc2C(=O)N2CCN(C(=O)COc3ccccc3)C[C@H]12	?	?	?	i	-6.7%	-27.3%
c1ccc(-c2cc3c(cn2)CN(Cc2ccc4[nH]ccc4c2)CCN3)cc1	25.1µM*	50.1µM*	72.5%[87.6 µM]	56.2µM*	-4.5%[70.6 µM]	?
O=C(NCc1cccc(Cl)c1)c1nc2sccn2c1-c1cccnc1	?	?	42.8%	/	/	-11.2%
c1ccc(CN2CCC[C@H]2c2nc(-c3ccnc(N4CCOCC4)c3)no2)nc1	35.5µM*	?	32.2%[87.6 µM]	i	-5.9%[70.6 µM]	-9.7%[87.6 µM]
Cn1cc(CNC(=O)C2CCN(c3nc(-c4ccccc4)nc4c3CCC4)CC2)cn1	i	i	-7.3%	i	5.8%	-10.3%
Cc1nnc2ccc(N3CCC(NC(=O)c4ccc(F)cc4)C3)nn12 (stereo unspecified)	-15.2%[138 µM]	-2.5%[172 µM]	/	/	/	/
Fc1ccccc1CNCc1ccc(-c2ccnc3[nH]ccc23)cc1	/	/	/	/	/	7.4%
COc1cccc(CN2Cc3cc(NC(=O)c4cccc(OC)c4)ccc3OCC2=O)c1	?	25.1µM*	-13.9%	?	-15.3%	-7.6%
COc1ccc(-c2ccc3c(n2)CN(C)C(=O)CO3)cc1	100µM*	?	210.0%[87.6 µM]	?	?	-3.7%[87.6 µM]
c1ccc2oc([C@H]3CCN(C4CCCCC4)C3)nc2c1	-25.4%[174 µM]	-19.3%[230 µM]	92.0%[87.6 µM]	?	?	-1.4%[87.6 µM]
CCOCC(=O)N1CCCC(c2nc(CCOCc3ccccc3)no2)C1 (stereo unspecified)	-27.0%	1.5%	4.4%	/	/	-18.2%
SMILES	NIH3T3 tox	HEK cytotox	SNCA expr inh	Luciferase inh	hNpr1 antagonist	HEK293 viab
COc1ccc(C(=O)NCCn2ccn3nc(-c4cc(C)ccc4C)cc3c2=O)c(OC)c1	?	39.8µM*	-23.3%	i	-21.5%	-11.3%
O=C(Cn1nc2c(cc1=O)CCCCC2)Nc1ccccc1Cl	0.1%	-6.5%	52.1%	i	-22.7%	-2.8%
CNC(=O)N1c2ccccc2CC1c1nc(C(C)C)no1 (stereo unspecified)	-0.1%	0.3%	84.7%	i	0.8%	2.4%
CC(C)n1ccnc1CN1CCCC12CCN(c1ccc(C(F)(F)F)cn1)CC2	?	35.5µM*	0.6%	i	2.5%	-1.9%
CN(C)C/C=C/C(=O)Nc1ccc(C(=O)Nc2cccc(Nc3ncc(Cl)c(-c4c[nH]c5ccccc45)n3)c2)cc1	/	/	0.171µM*	/	/	?
CCC(C)NC(=O)C(NC(=O)c1ccccc1)C1CCN(C(=O)c2ccc(Cl)cc2)CC1 (stereo unspecified)	?	-6.1%	-3.1%	i	-11.0%	9.6%
Oc1ccc(-c2nc(C3CC3)nc3c2CN(Cc2ccc(C(F)(F)F)cc2)CC3)cc1	?	89.1µM*	4.7%	i	-1.8%	-2.8%
C=CCOc1c(OC)ccc2c1CN(Cc1ccccc1)C(=O)CCN2CC(C)O (stereo unspecified)	?	-26.9%	/	/	/	/
COc1ccc(Cl)cc1-c1ccc2c(c1)C(=O)N1CC[C@H](NC(=O)c3cccs3)C[C@H]1C(=O)N2	?	31.6µM*	?	i	-24.9%	-24.1%
Cc1nc(-c2ccc(F)cc2)n(Cc2ccc(F)c(F)c2)c(=O)c1CCO	?	?	-6.2%	i	-23.3%	-2.2%
COc1cccc(-c2cn3c(n2)N(C(=O)C2CCC2)CCC3)c1	4.8%	?	114.0%	?	-3.4%	0.4%
Cc1ccc2[nH]c(=O)cc(C(=O)N3CCOC(CCCC(C)C)C3)c2c1 (stereo unspecified)	-24.1%	?	-19.5%	i	-1.4%	-14.0%
O=C1Nc2ccccc2CC12CN(Cc1cscn1)C2	0.7%[138 µM]	-4.3%[172 µM]	-9.8%[87.6 µM]	/	/	-10.8%[87.6 µM]
CCS(=O)(=O)c1ncc(Cl)c(C(=O)Nc2ccccc2)n1	/	/	2.24µM*	/	/	7.08µM*
